# Screening results from PubChem.
# PLK1 PBD block – blocks phosphopeptide binding to human PLK1 polo-box domain. P53350. Plk1 PBD binding of FITC phosphopeptide, fluorescence polarization. Potency, µM, inactives show max response, negative = inhibition, most hits filed as inhibitors. hit rate 2.8% among 360,000. AID 720504; also: series mostly up to about 57 µM; % is scaled to controls: 0 for no effect and ±100 for the full control effect; nearly all actives have a fitted effect of over 65% in size
# BRCA1 expr act – activators of BRCA1 expression | MCF7-BRCA1-FFLuc reporter, luminescence, 48 h; response scale: scaled: vehicle 0%, 10 µM genistein 100% | hit rate 1.1% among 380,000 | Potency, µM (series often up to 46.1 µM), inactives show top-dose activation, hits mostly activators | AID 624202; also: nearly all actives have a fitted effect of over 80% in size
#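 Cells: MCF7-BRCA1-FFLuc, 2000/well. Exposure: 48 h, 37 °C, 5% CO2. Read: luminescence, 15 min post-substrate. Controls: genistein 10 microM (maximal activation), DMSO (neutral).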
# Tb PFK inh – blocks T. brucei phosphofructokinase; O15648; T. brucei PFK, ADP-Glo luminescence; Potency, µM (series often up to 57.5 µM), without a hit: at the top dose activity, negative = inhibition, actives largely listed as inhibitors; hit rate 0.17% among 330,000; AID 485367;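 also: 0% = uninhibited 1x PFK enzyme wells and -100% = no-enzyme wells; nearly all actives have a fitted effect of over 60% in size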
#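 ADP-Glo luminescence quantified ADP after 45 min at room temperature, with 1.25 nM T. brucei PFK, 0.1 mM ATP and 0.5 mM fructose-6-phosphate in pH 8.0 TEA buffer. qHTS titrations up to 57 µM; curves classified by quality.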
# VDR inh – vitamin D3 receptor (human) inhibition; P11473; VDR-SRC2-3 peptide fluorescence polarization, 2 h; Potency, µM, without a hit: max response, negative = inhibition, usual class: inhibitors; hit rate 0.93% among 400,000; AID 504847; also: % is scaled to controls: 0 for no effect and ±100 for the full control effect
# Target sequence (P11473 whole entry, looked up): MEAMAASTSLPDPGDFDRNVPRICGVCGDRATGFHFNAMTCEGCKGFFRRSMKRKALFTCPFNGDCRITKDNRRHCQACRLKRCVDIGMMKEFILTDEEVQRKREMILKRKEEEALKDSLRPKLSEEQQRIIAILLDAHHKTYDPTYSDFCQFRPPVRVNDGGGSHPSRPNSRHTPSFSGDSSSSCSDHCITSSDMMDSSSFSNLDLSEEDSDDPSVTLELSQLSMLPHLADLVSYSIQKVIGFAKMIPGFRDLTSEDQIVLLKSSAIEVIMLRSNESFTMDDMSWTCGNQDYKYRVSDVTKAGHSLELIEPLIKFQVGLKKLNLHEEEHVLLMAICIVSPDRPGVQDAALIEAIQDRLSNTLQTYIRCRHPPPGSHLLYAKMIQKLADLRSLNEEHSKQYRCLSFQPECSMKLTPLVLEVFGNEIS
#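 Signal is fluorescence polarization, reporting how far test compounds block the interaction of VDR with the SRC2-3 coregulator peptide after a 2 h room-temperature incubation.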
# * = called active by the depositor; ? = inconclusive; · = no result given; [ ] = remark or other dose. An excerpt weighted towards active compounds, which were near 3.9% of everything screened. Calls follow the shape of the dose curve; as a rule, active = well fitted curve in the direction sought with a large enough effect; inconclusive = small, poorly fitted or top-dose-only effect, or another doubt; inactive = no such curve, though single readings can be large; an effect the other way counts as inactive or inconclusive. Potency is read from the fitted curve at half-maximal effect.
SMILES,PLK1 PBD block,BRCA1 expr act,Tb PFK inh,VDR inh
Cc1csc(NC(=O)CSc2nc3sc(C)c(C)c3c(=O)[nH]2)n1,2.4µM*,-6%,0%,?
Cc1ccccc1OCC(=O)Nc1cccc(NC(=O)c2ccco2)c1,-7%,21%,10%,-7%
CO/N=C/C(=N\Nc1ccccc1)C(=O)c1ccccc1,24µM*,-20%,-1%,-25%
CCCC(O)c1nc2ccccc2n1CCCCOc1ccc(OC)cc1 (stereo not given),·,0%,·,4%
NC(=O)c1nsc(C(=O)N(CC(=O)NC2CCCCC2)Cc2ccc3c(c2)OCO3)c1N,·,-1%,·,5%
O=C(Cn1cnc2ccccc2c1=O)c1ccc2ccccc2c1,-11%,6.3µM*,·,9%
Cc1cccc(/C=N/NC(=O)c2cc3c(s2)-c2ccccc2CC3)c1,21µM*,-77%,0%,-9%
CC(=O)O[C@H]1CC2(C)[C@@H](C[C@@H](O)[C@H]3[C@@]4(C)CC[C@@H](O)[C@@H](C)[C@@H]4CC[C@@]32C)C1=C(CCC=C(C)C)C(=O)O (stereo not given in full),·,·,·,1%
CCOC(=O)NC(=O)COC(=O)CCCSc1nc2ccccc2s1,-19%,-43%,-2%,24%
CCCCC(=O)Nc1ccccc1Oc1ccccc1,-5%,-67%,-1%,2%
O=C(CCCc1ccccc1)NCCC1=CCCCC1,-16%,3.2µM*,2%,3%
CCCCn1nnnc1NCc1ccc(N2CCCC2)cc1,-12%,-20%,-1%,-5%
CCn1c(COc2cccc3cccnc23)nnc1SCC(=O)O,-2%,2%,-6%,-7%
COc1ccccc1NC(C)C(=O)c1c[nH]c2ccccc12 (stereo not given),·,13µM*,·,·
COC(=O)c1ccc(N2C(=O)CC(Sc3n[nH]c(C)n3)C2=O)cc1 (stereo not given),3.4µM*,19%,2%,-5%
CCNC(=S)Nc1ccc2c(c1)c(=O)n(C)n2CC=C(C)C,21µM*,0%,·,·
O=C(CCCCC(=O)Sc1ccccc1)Sc1ccccc1,?,0%,·,79µM*
NC(=O)C1=CN(C2OC(COP(=O)(O)OP(=O)(O)OC[C@H]3O[C@@H](n4cnc5c(N)ncnc54)[C@H](OP(=O)(O)O)[C@@H]3O)C(O)C2O)C=CC1 (stereo not given in full),·,·,·,8%
COc1ccc(C(=S)N2CCOCC2)cc1OC(=O)c1cc(OC)c(OC)c(OC)c1,27µM*,-15%,?,?
O=C(Oc1ccc[nH]c1=O)c1ccc(F)cc1,1%,10%,·,·
COc1ccc(N=CC2=C(O)CC(c3ccccc3)CC2=O)c(OC)c1 (stereo not given),21µM*,-65%,-3%,?
O=c1[nH]c(=O)n2ncnc2[nH]1,-8%,-3%,·,·
O=C(O)C(Cc1ccccc1)N1C(=O)/C(=C/c2cccs2)SC1=S (stereo not given),?,1%,5%,79µM*
CN(C)c1ccc2c3c(cccc13)C(=O)N(c1ccccc1)C2=O,·,·,0%,·
CCOc1cc(-c2sc(Nc3ccccc3)n[n+]2-c2ccc(F)cc2)ccc1OC,24µM*,-9%,-7%,1%
SMILES,PLK1 PBD block,BRCA1 expr act,Tb PFK inh,VDR inh
CC(C)(C)OC(=O)N/N=C\c1ccc(OC(=O)c2ccco2)cc1,24µM*,7.9µM*,-2%,-3%
CC(C)CCOc1ccc(Oc2nc(N(C)C)nc(N(C)C)n2)nn1,·,·,·,-9%
CCCCCCCCCCCCCCCCn1cc[n+](Cc2ccccc2)c1C,·,·,·,85%
COc1cccc(-c2ccc3ncnc(NCc4cccc(F)c4)c3c2)c1,·,·,0%,·
CCc1ccc(CNC(=O)C2CCCN(c3nnc(C)c4c(C)n(-c5ccc(OC)cc5)nc34)C2)cc1 (stereo not given),·,·,·,12%
CC1=C2CCCC[C@@]23C2C(=O)N(C)C(=O)[C@@H]2ON3OC1 (stereo not given in full),-7%,·,·,·
CN1C(=O)S/C(=C/c2cccnc2)C1=O,-10%,1%,-2%,-17%
COc1ccc2cc(CCNC(=O)c3cccs3)c(=O)[nH]c2c1,3%,2.8µM*,-7%,-1%
Clc1ccccc1OCc1nnc(-c2ccccc2Br)o1,-7%,4µM*,-4%,10%
Cc1ccccc1N1C(S)=C(C#N)C(=O)NC1c1cccs1 (stereo not given),?,3%,-1%,22µM*
C=C(C)Cn1cnc2c(oc3nc4c(cc32)CCCC4)c1=O,4%,5.6µM*,-8%,8%
CN(C)Cc1c(O)ccc2occ(C(=O)c3ccccc3)c12,-1%,0%,·,9%
CCOCc1nnc(NC(=O)c2c(-c3ccccc3)noc2C)s1,30µM*,-1%,-22%,?
COc1ccc(N2CCN(C(=O)c3ccc(N(C)S(=O)(=O)c4ccc(C)cc4)cc3)CC2)cc1,-9%,-40%,-7%,-6%
COc1ccc(/C=C/C(=O)Nc2cc(S(=O)(=O)N3CCCCC3)ccc2N2CCCCC2)cc1OC,-5%,-8%,8%,9%
COc1ccc(C(=O)N2CCN(c3cccc(Cl)c3)CC2)cc1,-7%,-18%,-14%,-18%
Cc1ncc([N+](=O)[O-])n1CCOC(=O)NC(NCc1cccnc1)C(Cl)(Cl)Cl (stereo not given),27µM*,-3%,3%,?
COc1ccc(CNc2cc(-c3cccnc3)ncn2)c(OC)c1,·,·,·,32µM*
COc1ccc(/C(N)=N/OC(=O)c2ccco2)cc1OC,?,7.9µM*,0%,0%
CC(C)CN(CCCNC(=O)CC1Oc2ccccc2NC1=O)CC(C)C (stereo not given),-10%,11%,2%,16%
Cc1cccc(C)c1-n1nnnc1C1(Nc2ccccc2)CCCCC1,-4%,-29%,6%,0%
O=C(CNC(c1ccccc1)c1ccccc1)Nc1ccccc1F,-7%,-77%,1%,26%
COc1cc(NS(=O)(=O)c2ccc(-c3cc(C)no3)cc2)cc(OC)c1,·,·,·,0%
Nc1ccc(C(=O)O)c(O)c1,-15%,0%,1%,-10%
Cc1ccc2c(Cl)cc(Cl)c(OCC(=O)N3CCCC3)c2n1,27µM*,-5%,-2%,-25%
SMILES,PLK1 PBD block,BRCA1 expr act,Tb PFK inh,VDR inh
O=C(NCCSc1ccc(Br)cc1)c1ccccc1,27µM*,14%,-3%,?
CCCn1nnnc1NCc1c(F)cccc1Cl,8.4µM*,7%,3%,?
CCNC(=S)N/N=C(\C)c1ccc(N2CCOCC2)cc1,-4%,10%,1%,-1%
COCC(=O)Nc1ccc(OCc2ccccc2)cc1,-6%,?,-12%,-14%
Cc1ccc(S(=O)(=O)N(C)C)cc1NC(=O)COC(=O)Cc1ccc(Br)cc1,19µM*,18%,-4%,?
Clc1ccccc1COc1ccc(/C=N/n2cnnc2)cc1,3%,51%,3%,-3%
CCn1c(=O)c(=O)[nH]c2cc(C(=O)NC3CCCC3)ccc21,30µM*,-2%,4%,?
Cc1cccc(NC(=O)Cn2c(=O)c3cccn3c3ccccc32)c1C,·,·,·,6%
CC(Sc1nnc(CN2CCCC2)n1Cc1ccccc1)C(=O)Nc1ccc(F)cc1Cl (stereo not given),2%,-20%,·,2%
CCN1C(=O)[C@H]2[C@@H](c3ccc(C)cc3)N3C(=O)N(c4ccc(C)cc4)C(=O)[C@@]3(C)[C@H]2C1=O,-4%,7%,1%,-13%
